CHX counter = counter-screen hit for Shiga toxin inhibitors, cycloheximide | max response, % | AID 2314 | cell reporter, cycloheximide protein synthesis inhibition counterscreen | 300,000 compounds, 12% hits; in the data active means max response mostly above about 13%, no sharp cut-off; inactive means mostly below about 14%; further: read at 38.3 µM for the half of the compounds with a filed dose; 0% is about no effect
AmpC no deterg = inhibitors of E. coli AmpC beta-lactamase without detergent. 330,000 compounds, 0.52% hits. AmpC nitrocefin hydrolysis, absorbance 480 nm, 0.0001% Triton. AID 485341. Potency, µM (top dose mostly 57.1 µM), inactives show at the highest dose activity change, negative = inhibition, hits mostly inhibitors;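 further: potency means the concentration at half of the fitted maximal effect; plate controls were no compound for no effect and no enzyme for full effect; nearly all actives have a fitted effect of over 20% in size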
Target sequence (P00811 whole entry, looked up): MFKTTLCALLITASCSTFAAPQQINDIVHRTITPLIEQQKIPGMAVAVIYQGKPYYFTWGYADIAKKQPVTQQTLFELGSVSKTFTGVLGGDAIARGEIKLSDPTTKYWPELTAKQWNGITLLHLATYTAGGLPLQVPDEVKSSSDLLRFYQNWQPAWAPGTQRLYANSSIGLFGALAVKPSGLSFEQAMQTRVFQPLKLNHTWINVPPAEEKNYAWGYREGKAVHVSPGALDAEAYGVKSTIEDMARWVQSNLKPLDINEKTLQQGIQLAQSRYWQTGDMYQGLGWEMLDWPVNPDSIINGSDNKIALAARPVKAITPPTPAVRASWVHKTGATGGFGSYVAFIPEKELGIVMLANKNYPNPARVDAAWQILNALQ
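AmpC (5.3 nM in the dispensed reagent) in 20 mM phosphate pH 7.0 with 0.01% (detergent screen) or 0.0001% Triton X-100 was preincubated with compounds for 15 min at room temperature. Nitrocefin was then added from an 800 uM solution, and hydrolysis was followed at 480 nm.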
NS1 inh = influenza NS1 inhibition; Potency, µM (titrated, usually from 46.1 µM), inactives show at the top dose activity, positive = more growth; 270,000 compounds, 0.4% hits; AID 2326; calls by dose curve; further: potency means the concentration at half of the fitted maximal effect; actives are rising curves; nearly all actives have a fitted effect of over 50% in size
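In this qHTS, NS1 from influenza A is expressed in budding yeast, where it slows growth. Cells are switched from glucose to 2% galactose medium (pH 6.0, -URA), treated with compound, and growth recovery is read at OD600.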
Shiga toxin inh = inhibitors of Shiga toxin in Vero cells. Vero cells, Shiga toxin protein synthesis inhibition reporter. inhibition, % at 38.7 µM. 290,000 compounds, 9.2% hits. AID 2315; in the data active means inhibition mostly above about 28%, no sharp cut-off; inactive means mostly below about 43%; further: 0% is about no effect
AmpC inh detg = blocks E. coli AmpC beta-lactamase in detergent assay | P00811 | AmpC hydrolysis of nitrocefin, absorbance 480 nm, 0.01% Triton | Potency, µM (highest dose often 114 µM), for inactives: at the highest dose activity change, negative = inhibition, actives largely listed as inhibitors | 370,000 compounds, 0.041% hits | AID 485294;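 further: potency means the concentration at half of the fitted maximal effect; 0% = no-compound wells and -100% = no-enzyme wells; nearly all actives have a fitted effect of over 25% in size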
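AmpC (5.3 nM in the dispensed reagent) in 20 mM phosphate pH 7.0 with 0.01% (detergent screen) or 0.0001% Triton X-100 was preincubated with compounds for 15 min at room temperature. Nitrocefin was then added from an 800 uM solution, and hydrolysis was followed at 480 nm.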
Numbers without * were called inactive; ? = inconclusive; . = not tested or not shown; + = active, no number. The full list was thinned out, with hits kept by preference. Unless noted, the call rests on the fitted dose curve; in most records, active means well fitted curve in the direction sought with a large enough effect; inconclusive means small, poorly fitted or top-dose-only effect, or another doubt; inactive means no such curve, though single readings can be large; an effect the other way counts as inactive or inconclusive.

SMILES	CHX counter	AmpC no deterg	NS1 inh	Shiga toxin inh	AmpC inh detg
CCOC(=O)c1ccc(NC(=S)NN2CCOCC2)cc1	32*	-11%	?	39*	-3%
COc1ccc(N2CCN(C(=O)Cn3cnc4nc5c(cc4c3=O)CCCC5)CC2)cc1	.	.	.	.	2%
O=C(Nc1cccc(Cl)c1Cl)C1CCCO1 (stereo unspecified)	-1	-22%	17%	7	-10%
N#C/C(=C(/O)C(Cl)(Cl)Cl)c1nc2ccccc2[nH]1	13*	-40%	-2%	18	0%
O=C(Nc1ccc([N+](=O)[O-])cc1)C1COc2ccccc2O1 (stereo unspecified)	-4	-51%	-7%	.	?
CCS(=O)(=O)N1Cc2ccccc2CC1C(=O)Nc1nccs1 (stereo unspecified)	30*	-29%	4%	25*	-7%
O=C(Nc1nnc(SCc2ccc(F)cc2)s1)c1ccc2ncsc2c1	65*	-55%	15%	+	1%
COC(=O)c1ccccc1NC(=O)/C=N/O	-4	-20%	4%	-19	-4%
O=C(O)CSCC(=O)Nc1ccc(-c2nc3ccccc3s2)cc1	35*	-22%	1%	54*	1%
CC1(C(=O)OCC(=O)Nc2nc(-c3ccc(F)c(F)c3)cs2)CC1(Cl)Cl (stereo unspecified)	13	?	-5%	54*	-7%
CCc1ccc(S(=O)(=O)Nc2nccs2)cc1	1	-17%	7%	-8	6%
Nc1ccccc1Sc1nc2ccccc2[nH]1	23*	-46%	.	59*	-1%
Cc1ccccc1-c1ncc(CN2CCN(C3CCCC3)C(CCO)C2)cn1 (stereo unspecified)	7	-12%	5%	39	5%
CNc1nnc(-c2cc3ccccc3oc2=O)s1	38*	-13%	-19%	83*	-13%
Cc1nc(C)c(-c2csc(Nc3cccnc3)n2)s1	34*	-26%	-92%	38*	0%
COc1ccc(N2CCN(C(=O)c3cc4cc(Cl)ccc4[nH]3)CC2)cc1	19*	-24%	12%	13	11%
Cc1ccc(S(=O)(=O)Nc2ccc3cn[nH]c3c2)cc1	.	-14%	.	.	-17%
COc1cccc2sc(NC(=O)c3ccc(S(=O)(=O)N4CCC(C)CC4)cc3)nc12	.	.	.	.	-5%
Cn1c(C(=O)O)c(S(=O)(=O)c2ccc(Cl)cc2)c2ccccc21	-1	-18%	1%	5	-2%
Cc1c(Cl)cccc1NC(=O)C[C@H]1Sc2ccccc2NC1=O	.	.	0%	.	.
CCc1ccc(C(=O)NC2CCCCC2)s1	53*	-20%	-10%	67*	-7%
COCCn1c(C)c(C)c2c(NCCc3ccccc3)ncnc21	25*	96%	-7%	67*	-4%
Cc1cccn2c(=O)cc(COc3ccc(NC(=O)C(C)C)cc3)nc12	.	.	.	.	-4%
COC(=O)C1CCN(C(=O)/C=C/c2ccc(OC)cc2)CC1	49*	-2%	3%	93	3%
COc1ccc(S(=O)(=O)N(CC(=O)N/N=C/c2cccs2)c2cc(C)cc(C)c2)cc1OC	0	?	9%	25	-8%
SMILES	CHX counter	AmpC no deterg	NS1 inh	Shiga toxin inh	AmpC inh detg
O=C(CSc1ncccn1)N/N=C/c1ccc2c(c1)OCO2	34*	-11%	7%	25	-11%
COc1ccccc1/C=N/NC(=Nc1ccc(C)cc1)c1nc2ccccc2s1	53*	-14%	11%	184*	0%
COc1cc(OC)cc(-c2nc3nc(C)c(CCC(=O)Nc4ccc(Cl)cc4)c(C)n3n2)c1	.	.	.	.	-15%
CN(C)S(=O)(=O)c1cccc(C(=O)OCC(=O)Nc2sccc2C#N)c1	56*	-9%	10%	75*	5%
COc1ccccc1CNS(=O)(=O)c1c(C)nc2sc(C)cn2c1=O	.	.	.	.	17%
O=C(CN1CCOCC1)N/N=C/c1ccc(-c2ccc(C(=O)O)cc2)o1	7	-12%	8%	10	-1%
COc1ccccc1C(=O)Nc1ccc(Cc2ccncc2)cc1	13*	-15%	-20%	-3	?
O=S(=O)(c1ccc(-c2cc(C(F)(F)F)on2)s1)N1CCN(c2ccc(F)cc2)CC1	.	.	.	.	0%
FC(F)(F)c1nc2ccc(SSc3ccc4nc(C(F)(F)F)[nH]c4c3)cc2[nH]1	.	.	-15%	.	.
Cc1cccc(NC(=O)CCN2CCN(c3ccccc3F)CC2)c1	.	.	.	.	-9%
CCCc1c(C(=O)OCC)[nH]c2c1C(=O)CCC2	-2	1%	-171%	10	?
COc1ccccc1C(=O)NCc1ccncc1	-3	-13%	?	-19	-13%
COC(=O)CCC(=O)Nc1ccc(N=Nc2ccccc2)cc1	39*	-7%	.	64*	?
CCCCC(=O)NC(=S)Nc1cccc(NC(=O)CC)c1	-1	-26%	10%	-3	-3%
O=C(/C=C/c1ccc2c(c1)OCCO2)N1CCN(c2ccc(F)cc2)CC1	-1	-16%	0%	-12	-14%
CCCN1CCC(=O)N(CCOc2ccccc2)CC1	3	-4%	7%	4	-6%
CSc1ccccc1-c1nc(-c2ccncc2)no1	57*	7%	-39%	82*	-2%
Cc1cnc(NC(=O)Nc2ccccc2)c(C)n1	-3	-3%	-5%	4	-17%
CCOC(=O)c1cn[nH]c1NC(=S)Nc1ccc(Cl)cc1	58*	-40%	-10%	58*	0%
CC(=S)/C=C1\Sc2ccccc2N1C	-2	-14%	17%	-18	?
O=C(NCCc1c[nH]c2ccccc12)C(=O)Nc1ccccc1	29*	-18%	-2%	83	1%
Cc1ccc(S(=O)(=O)N2CCN(CCC#N)CC2)cc1	8	-6%	.	-6	6%
CSc1ccccc1NC(=O)c1noc2c1CCC2	38*	-57%	-56%	100*	25µM*
O=C(c1ccc(F)cc1)N1CCN(c2ccccn2)CC1	1	-15%	1%	.	?
CCOC(=O)c1sc(NC(=O)C2CC(=O)N(c3ccc(C)cc3)C2)nc1C (stereo unspecified)	-6	62%	4%	-4	-1%
CC1=NN(C(N)=S)C(=O)C1N=Nc1ccc(Br)cc1 (stereo unspecified)	39*	-22%	-12%	53	-2%
CCN(C(=O)N1CCOCC1)c1ccccc1C	-2	4%	14%	18	1%

Bioassay records from PubChem BioAssay.
